Most compounds without a hit are left out; they make up all but 13% or so of the library.
FMDV antiviral: blocks foot and mouth disease virus; FMDV antiviral cell-based qHTS; Potency, µM (highest dose often 57.9 µM), without a hit: top-dose activity change, negative = inhibition, actives largely listed as inhibitors; 1.2% of 410,000 active; AID 1159524; calls by dose curve; tested in HEK293T cells; also: read-out not given here; potency is read from the fitted curve at half-maximal effect; % is scaled to controls: 0 for no effect and ±100 for the full control effect; nearly all actives have a fitted effect of over 45% in size
Shiga toxin inh: blocks Shiga toxin action in Vero cells; Vero cells, Shiga toxin protein synthesis inhibition reporter; inhibition, % at 38.7 µM; 9.2% of 290,000 active; AID 2315; in the data active = inhibition mostly above about 28%, no sharp cut-off; inactive = mostly below about 43%; also: 0% is about no effect
MARV entry inh: Marburg virus entry inhibition | Potency, µM (series often up to 37.8 µM), without a hit: top-dose activity change, negative = inhibition, usual class: inhibitors | AID 540276 | Marburg virus pseudotyped entry inhibition, cell reporter | 1.8% of 300,000 active; calls by dose curve; tested in HEK293 cells; also: potency is read from the fitted curve at half-maximal effect; % is scaled to controls: 0 for no effect and ±100 for the full control effect
Lassa entry inh: inhibitors of Lassa virus binding or cell entry; Lassa virus pseudotype entry inhibition, cell reporter; Potency, µM (highest dose often 37.9 µM), without a hit: at the highest dose activity change, negative = inhibition, most hits filed as inhibitors; 1.2% of 300,000 active; AID 540256; calls by dose curve; tested in HEK293 cells; also: potency is read from the fitted curve at half-maximal effect; % is scaled to controls: 0 for no effect and ±100 for the full control effect; nearly all actives have a fitted effect of over 50% in size
HCV inhibitor: inhibitors of hepatitis C virus infection. Huh7.5.1 HCVcc-Cre infection, luciferase reporter, 44 h. Potency, µM (doses to about 41.8 µM), for the others: at the top dose activity change, negative = inhibition, hits mostly inhibitors. 3.4% of 340,000 active; active = well fitted inhibition curve with a large enough effect; inconclusive = small, poorly fitted or top-dose-only effect, or another doubt; inactive = no such curve, though single readings can be large or run the other way; also: potency is read from the fitted curve at half-maximal effect; % is scaled to controls: 0 for no effect and ±100 for the full control effect
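1,000 cells/well; 4 h culture; + compound; + HCVcc-Cre (~0.5 moi); 44 h; luciferase substrate, RT 15 min; read 15 sec.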
Cycloheximide cs: counter-screen hit for Shiga toxin inhibitors, cycloheximide; cell reporter, cycloheximide protein synthesis inhibition counterscreen; max response, %; 12% of 300,000 active; AID 2314; in the data active = max response mostly above about 13%, no sharp cut-off; inactive = mostly below about 14%; also: read at 38.3 µM for the half of the compounds with a filed dose; 0% is about no effect
* = called active by the depositor; ? = inconclusive; · = no result given; [ ] = dose if it differs, or a comment.

SMILES | FMDV antiviral | Shiga toxin inh | MARV entry inh | Lassa entry inh | HCV inhibitor | Cycloheximide cs
CN1N=C2c3ccccc3CCCC2C1c1ccc(F)cc1 (stereo not drawn) | -11% | 76* | 0%[46.1 µM] | ? | 12% | 39*
CCOc1ccc(N/C=C/C(=O)c2ccc(OC)cc2)c([N+](=O)[O-])c1 | · | 132* | -1% | 15% | -10% | 39*
COc1ccc(NC(=S)N2CCc3ccccc3C2)cc1OC | 143% | 49* | · | · | 4% | 10
Cc1cc(C)c2oc(-c3cccc(N)c3)nc2c1 | 4% | 106* | · | · | -11% | 52*
COc1ccc(-c2csc(N=C(N)N)n2)cc1 | 12% | 68* | 16%[46.1 µM] | 19%[46.1 µM] | -4% | 25*
CCCc1ncc(CN2CCC(C(=O)Nc3cccc(-c4cscn4)c3)CC2)cn1 | -27% | -6 | · | · | 11µM* | 3
FC(F)(F)c1cccc(N2CCN(Cc3ccoc3)CC2)c1 | -28% | 16 | ? | ? | ? | 7
Cc1nn(CC(=O)NCCCN2CCOCC2)c(C)c1[N+](=O)[O-] | 2% | -5 | ? | 7% | -3% | -3
C/C(Cc1ccccc1)=N\NC(=O)CNC(=O)c1cccc(F)c1 | 34% | -3 | ? | 16%[46.1 µM] | 13% | -1
Cc1ccc(Nc2ncccc2C(N)=O)cc1[N+](=O)[O-] | 11% | 50* | ? | 15% | ? | 39*
Oc1ccc(/C=C/c2nc(-c3ccccc3O)n(-c3ccccc3)n2)cc1 | -1% | -34 | ? | 12µM* | ? | 0
CC(=O)c1ccc2noc(-c3ccccc3)c2c1 | -3% | 33 | -3%[46.1 µM] | -2%[46.1 µM] | ? | 14
Cc1ccccc1OCC(=O)Nc1c2c(nn1C(C)(C)C)CS(=O)(=O)C2 | -24% | 13 | -3% | ? | 3% | -1
O=C(COCc1cc(-c2ccc3c(c2)OCO3)on1)Nc1cc(Cl)ccc1O | -10% | · | · | 13%[46.1 µM] | · | ·
Cc1ccc(-c2ccc(/C=N/NC(N)=S)o2)cc1 | 34% | 58* | ? | ? | 11µM* | 28*
COc1ccc(CSc2nnc(C)n2N)cc1[N+](=O)[O-] | -4% | 13 | ? | 22% | 9% | -6
CC1CCN(C(=O)c2[nH]cnc2C(=O)Nc2nccs2)CC1 | 33% | · | · | · | -9%[8.37 µM] | ·
C#CCOCCOCCOCCNc1nc(N2CCN(C(=O)[C@H](CCCCN)n3cc(C(N)CO)nn3)CC2)nc(N2CCN(C(=O)[C@H](CCC(=O)O)n3cc(C(N)CC(C)C)nn3)CC2)n1 (stereo partly drawn) | · | -5 | · | · | · | 4
COC(=O)c1ccc(NC(=O)C(=O)NCC2CCCO2)cc1 (stereo not drawn) | 43% | 13 | 4% | 0% | 4% | 0
COc1ccc2[nH]c3c(c2c1)CCN1C(=O)C(CC(=O)NCCc2ccccn2)C[C@H](C(=O)N2CCCCC2)[C@@]31CCc1ccccc1 (stereo partly drawn) | 7% | · | -3% | · | 7.9µM* | ·
CCCn1nc(C(=O)N2CCN(S(=O)(=O)c3ccc(C)c(C)c3)CC2)c2ccccc2c1=O | ? | · | · | · | 14µM* | ·
S=C(NCCc1ccccn1)Nc1cc(Cl)cc(Cl)c1 | 24% | -5 | ? | -25%[46.1 µM] | -19% | -1
Cc1ccc(S(=O)(=O)N(C)C[C@H]2Oc3cc(Br)ccc3S(=O)(=O)N([C@H](C)CO)C[C@H]2C)cc1 | 37% | · | · | · | · | ·
CN1Cc2ccccc2[C@@H]2c3cccc4[nH]cc(c34)C[C@H]21 | -16% | · | · | · | · | ·
O=C1N[C@H](Cc2ccccc2)COC(=O)[C@H](Cc2ccc(F)cc2)C/C=C\C[C@@H]1CC(=O)N(CCO)Cc1ccccc1 | -24% | · | · | · | ? | ·
SMILES | FMDV antiviral | Shiga toxin inh | MARV entry inh | Lassa entry inh | HCV inhibitor | Cycloheximide cs
COc1c(O)cc(O)c2c(=O)cc(-c3ccccc3)oc12 | 56% | · | · | · | ? | ·
O=C(OC1CCCCC1)c1ccc(NC(=O)C2CCCCC2)cc1 | -24% | 13 | ? | ? | 25µM* | 10
COc1ccc(-c2cc(C(=O)NCCCn3ccnc3)no2)cc1OC | -13% | -9 | ? | 1% | 19% | -2
CCc1nn(CC(=O)NCCc2ccc(Cl)cc2)c(=O)c2cc3c(OC)cccc3n12 | -20% | · | 4%[46.1 µM] | · | · | ·
CC(C)n1cc(/C=N/Nc2ccc(C(=O)O)cc2)c2ccccc21 | 3.5µM* | 54* | 5%[46.1 µM] | -23%[46.1 µM] | -3% | 58*
CN(C)S(=O)(=O)N1CCC(c2ccc(F)cc2)C(COc2ccc3c(c2)OCO3)C1 (stereo not drawn) | -13% | 14 | 2.8µM* | ? | ? | 9
CC(C)=CCCC(C)CN1CCC(N2CCC(C(=O)N3CCCC3)CC2)CC1 (stereo not drawn) | ? | -8 | · | · | 2.5µM* | 1

Assay outcomes deposited in PubChem by National Center for Advancing Translational Sciences (NCATS).
